{
  "source": "PubChem BioAssay (NCI)",
  "note": "The panel holds about 83,000 compounds, 20% with a hit somewhere; the sample as a whole holds those more often.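 Method: cells in 96-well plates; compound added at one concentration; 48 h incubation; percent growth measured; values under 10 scored active.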 Unmarked numbers belong to inactive results. Activity calls are given as the source filed them.",
  "data": [
    {"system": "MOLT-4 leukemia", "assay": "NCI-60 one-dose screen, 48 h (100 = growth as untreated, 0 = no growth, -100 = all killed)", "conditions": "10 µM unless noted", "values": [
      {"smiles": "COc1ccc(C(O)c2cc3c(N)c(C(=O)Nc4cccc(Br)c4)sc3nc2C)cc1", "note": "(configuration not stated)", "growth": "15.8%"},
      {"smiles": "CC/C(=C(/c1ccc(Cl)cc1)c1ccc(OCCN2CCCCC2)cc1)c1ccc(OC)cc1", "growth": "25.8%"},
      {"smiles": "CCOC(=O)c1c2c(n3cccc(F)c13)C(=O)c1ncccc1C2=O", "growth": "69.3%"},
      {"smiles": "CC(=O)O[C@@H]1C[C@]2(C(C)C)O[C@@]1(C)[C@@H]1CCC(C)=C1[C@@H]2OC(=O)/C=C/c1ccccc1", "growth": "83.8%"},
      {"smiles": "O=C(O)c1ccc(-n2cc(/C=N/Nc3ccccc3)c(-c3ccc(F)cc3F)n2)cc1", "growth": "38.7%"},
      {"smiles": "O=C(NCc1ccc(Cl)cc1Cl)C1CCC(=O)N1c1cccs1", "note": "(configuration not stated)", "growth": "98.1%"},
      {"smiles": "CCSc1oc(-c2ccccc2)nc1[P+](c1ccccc1)(c1ccccc1)c1ccccc1", "growth": "1.34% (active)"},
      {"smiles": "O=C1C(=O)N(Cc2ccc(-c3ccccc3)cc2)c2ccc(OC(F)(F)F)cc21", "growth": "30%"},
      {"smiles": "Cc1nc2sc(C(=O)Nc3ccc(Br)cc3)c(N)c2cc1C(O)c1ccccc1", "note": "(configuration not stated)", "growth": "26.2%"},
      {"smiles": "O=C(Cn1cc(CSc2nc3ccccc3o2)nn1)Nc1ccc(F)cc1F", "growth": "120%"},
      {"smiles": "COC(=O)c1nc(-c2ccc(C)cc2)oc1S(=O)(=O)c1cccc(OC)c1", "growth": "-7.44% (active)"},
      {"smiles": "COc1ccc(C/C(C)=C(/c2ccc(OCCN(C)C)cc2)c2ccc(OC(=O)NCc3ccccc3)cc2)cc1", "growth": "37.3%"},
      {"smiles": "COc1ccc(/C=C(\\C#N)n2nnc3cc(F)c(F)cc32)cc1", "growth": "22.4%"},
      {"smiles": "COC(=O)c1c2c(c(C)[n+]([O-])c1C)C(=O)C(NCc1cccc(OC)c1)=CC2=O", "growth": "3.8% (active)"},
      {"smiles": "COc1ccc(-c2nc3cc(C(=O)NCc4ccccc4)ccc3n2C2CCCCC2)cc1", "growth": "66.6%"},
      {"smiles": "CCN(CC)CCn1c2ccc(OC)cc2c2sc3cc(OC)ccc3c(=O)c21", "growth": "3.81% (active)"},
      {"smiles": "COc1ccc(C(=O)N2c3ccccc3Sc3ccccc32)c(OC)c1", "growth": "12%"},
      {"smiles": "CCN1CCN(C(=O)[C@]23CCC(C)(C)C[C@@H]2C2=CC[C@@H]4[C@@]5(C)CCC(=O)C(C)(C)[C@@H]5CC[C@@]4(C)[C@]2(C)CC3)CC1", "growth": "10.1%"},
      {"smiles": "Clc1ccc2c(NC3CCC(N4CCOCC4)CC3)ccnc2c1", "note": "(configuration not stated)", "growth": "74.4%"},
      {"smiles": "CCCOC(=O)Nc1nc2ccc(SCC(C)C)cc2s1", "growth": "33.8%"},
      {"smiles": "COc1ccc(Nc2ncc(Br)c(NCCCNC(=O)c3cccs3)n2)cc1", "growth": "19.5%"},
      {"smiles": "N#Cc1c(-c2ccccc2)cc(-c2ccc(Nc3nc(Nc4ccc(Cl)cc4)nc(Nc4ccc(Cl)cc4)n3)cc2)nc1N", "growth": "4.72% (active)"},
      {"smiles": "COC(=O)c1c(C)c2n(c1C)C(=O)C(c1ccccc1)=C2", "growth": "66.8%"},
      {"smiles": "COc1ccc(Nc2ncc(Br)c(NCCCNC(=O)C3CCCC3)n2)cc1", "growth": "19.5%"},
      {"smiles": "C=CCn1c(C)nc2ccc(Nc3nc(Nc4ccc5nc(C)n(CC=C)c5c4)c4ccccc4n3)cc21", "growth": "-45.5% (active)"},
      {"smiles": "O=C(O)c1cn(C2CC2)c2cc(N3CCN(Cc4ccc5ccccc5c4O)CC3)c(F)cc2c1=O", "growth": "39%"},
      {"smiles": "N#C/C(=C\\c1c(-c2ccccc2)[nH]c2ccccc12)C(N)=O", "growth": "61.6%"},
      {"smiles": "COc1ccc(C2CC(c3ccc(Nc4nc(Nc5ccccc5)nc(Nc5ccccc5)n4)cc3)=NN2C(C)=O)cc1", "note": "(configuration not stated)", "growth": "71.2%"},
      {"smiles": "COc1cc2c(c(OC)c1OC)CCC(c1cccc(C(=O)Nc3cccc(Cl)c3)c1)O2", "note": "(configuration not stated)", "growth": "30.4%"},
      {"smiles": "COc1cc(OCc2cccc(Br)c2C)cc(OC)c1C=O", "growth": "80.2%"},
      {"smiles": "COC1=CC(c2ccc[nH]2)=N/C1=C\\c1[nH]c(C)c(C(=O)OC(C)C)c1C", "growth": "-5.6% (active)"},
      {"smiles": "CCCc1c(OC(=O)c2ccccc2)nc2[nH]c(=O)sc2c1C", "growth": "104%"},
      {"smiles": "CN(C)c1ccc(-c2c(C#N)c(N)nn2C(=O)c2ccc(NC(=O)c3ccccn3)cc2)cc1", "growth": "99.5%"},
      {"smiles": "CC1CCN(CCOc2ccc(CNc3ccc4nc(CCC5CCCCC5)[nH]c4c3)cc2)CC1", "growth": "11.2%"},
      {"smiles": "COc1cc2c(cc1OCCCN1CCN(CCCOc3cc4c(cc3OC)C(=O)N3CCC[C@H]3C=N4)CC1)C=CC(C)(C)O2", "growth": "-12.8% (active)"},
      {"smiles": "Oc1c(I)cc(I)cc1CNCCN(Cc1ccccn1)Cc1ccccn1", "growth": "-29.5% (active)"},
      {"smiles": "O=CN1N=C(c2cccc(Nc3ccnc4cc(Cl)ccc34)c2)CC1c1ccccc1", "note": "(configuration not stated)", "growth": "10%"}
    ]}
  ]
}
